From PubChem BioAssay (Tox21)
Values without a mark were called inactive. Records with an inconclusive call do not appear. Where a call stands in place of a potency, no number is given. Activity calls are given as the source filed them. Unless noted, the call rests on the fitted dose curve.

What was measured:
[1] = Nuclear factor erythroid 2-related factor 2/antioxidant responsive element (Nrf2/ARE) small molecule agonists: qHTS cell viability counter screen in human keratinocytes (AID 1919968; active means well fitted curve in the direction sought with a large enough effect in the repeat runs; an effect the other way counts as inactive or inconclusive; further: nearly all actives have a fitted effect of over 55% in size; further: potency means the concentration at half of the fitted maximal effect)
In short: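 Measured as CellTiter-Fluor fluorescence, this readout tracks cytotoxicity in the same wells as the ARE-luciferase screen. HaCaT reporter cells (1,500/well) received compounds after a 5 h pre-incubation and were exposed for 23 h.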

[2] = Nuclear factor erythroid 2-related factor 2/antioxidant responsive element (Nrf2/ARE) small molecule agonists: luciferase reporter gene qHTS assay in human keratinocytes (AID 1919969); further: nearly all actives have a fitted effect of over 35% in size; further: potency means the concentration at half of the fitted maximal effect
[3] = target: Gonadotropin-releasing hormone receptor (Homo sapiens) (UniProt P30968); test: Human gonadotropin-releasing hormone receptor (GnRHR) small molecule agonists, calcium flux assay in GnRHR-HEK293 cells (AID 1920063); further: nearly all actives have a fitted effect of over 35% in size
In short: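 Fluorescence kinetics (480 nm excitation, 540 nm emission; 3 min, 1 s steps) report calcium mobilisation in human GnRHR-HEK293 cells in agonist mode. Dye incubation: 1 h, 37 C.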

[4] = target: KiSS-1 receptor (Homo sapiens) (UniProt Q969F8); test: Human kisspeptin (KISS1R) small molecule agonists, calcium flux assay in KISS1R-HEK293 cells (AID 1920064; active means well fitted curve in the direction sought with a large enough effect in the repeat runs; an effect the other way counts as inactive or inconclusive)
In short: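 Measures KISS1R agonism through calcium-sensitive dye fluorescence in stably transfected HEK293 cells, read for 3 min after pin-tool compound delivery; 15-point titrations in triplicate.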

[5] = G protein-coupled receptor (GPCR) small molecule agonists, calcium flux assay: HEK293 wild type cell line counter screen (AID 1920065)
In short: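 Readout: fluorescence at 480 nm excitation/540 nm emission, sampled at 1 s intervals for 3 min. Cells had been cultured 18 h, then dye-loaded 1 h at 37 C before compound or ATP addition.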

[6] = p53 small molecule agonists, cell-based qHTS assay with human liver microsomes (AID 1963577);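 further: p53 response element beta-lactamase reporter cells with liver microsomes plus NADPH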
In short: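 HLM-supplemented p53RE-bla reporter assay: 16 h compound exposure at 37 C, microsomes and NADPH each 0.5 mg/mL final, read by fluorescence intensity.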

[7] = p53 small molecule agonists, cell-based qHTS assay with rat liver microsomes (AID 1963578)
In short: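 Quantitative HTS of the Tox21 10K library: p53RE-bla cells, rat liver microsomes plus NADPH at 0.5 mg/mL final each, 16 h at 37 C, beta-lactamase fluorescence detection.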

[8] = p53 small molecule agonists, cell-based qHTS assay with human liver microsomes: qHTS cell viability counter screen (AID 1963579); further: nearly all actives have a fitted effect of over 45% in size; further: potency means the concentration at half of the fitted maximal effect
In short: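 Viability of p53RE-bla cells is measured as CellTiter-Glo luminescence following a 16 h, 37 C incubation with compound, liver microsomes from human donors and NADPH.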

[9] = p53 small molecule agonists, cell-based qHTS assay with rat liver microsomes: qHTS cell viability counter screen (AID 1963580); further: nearly all actives have a fitted effect of over 45% in size; further: potency means the concentration at half of the fitted maximal effect
In short: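 Viability is assessed in parallel with the p53 reporter read: HCT-116 p53RE-bla cells receive compounds plus rat microsomes and NADPH (0.5 mg/mL final apiece), incubate 16 h at 37 C, and then CellTiter-Glo luminescence is recorded.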

[10] = p53 small molecule agonists, cell-based qHTS assay: qHTS cell viability counter screen (AID 1963581); further: nearly all actives have a fitted effect of over 45% in size; further: potency means the concentration at half of the fitted maximal effect
In short: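 In the same plates used for the p53 bla reporter, HCT-116 cells given compounds for 16 h at 37 C received CellTiter-Glo; luminescence was recorded 30 min later at room temperature.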

[11] = p53 small molecule agonists, cell-based qHTS assay (AID 1963582; active means well fitted activation curve with a large enough effect in the signal ratio in the repeat runs, not every such curve was filed as active; the % refers to the signal ratio)
In short: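 Compounds are pin-transferred in DMSO onto p53RE-bla cells and incubated 16 h at 37 C. The B/G FRET beta-lactamase substrate is then applied for 2 h at RT and fluorescence recorded.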

[12] = cAMP Responsive Elements (CRE) small molecule agonists, cell-based qHTS assay (AID 1963590)
In short: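 Cell line: CRE-bla HEK 293T; medium DMEM/10% dialyzed FBS/0.1 mM NEAA/1 mM pyruvate/25 mM HEPES; 3 h compound exposure; beta-lactamase FRET readout after 2 h substrate loading at RT.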

[13] = cAMP Responsive Elements (CRE) small molecule antagonists, cell-based qHTS assay (AID 1963591; active means well fitted inhibition curve with a large enough effect in the signal ratio in the repeat runs, not every such curve was filed as active; the % refers to the signal ratio)
In short: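 Inhibition of NKH477-driven (0.25 uM final) CRE-beta-lactamase signal in HEK293T cells, 3 h compound exposure at 37 °C, detected by FRET substrate fluorescence.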

[14] = target: Beta-2 adrenergic receptor (Homo sapiens) (UniProt P07550); test: Adrenergic beta2 receptor (ADRB2) small molecule antagonists, cell-based qHTS assay (AID 1963592); further: series mostly up to about 92 µM; nearly all actives have a fitted effect of over 50% in size
In short: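 Cells (CHO, stable ADRB2 overexpression) incubated 18-20hr at 37C; compounds added from DMSO; agonist mix (1nM isoproterenol, 100uM IBMX, 25uM Ro-20-1724) added; 0.5hr RT; d2-cAMP and anti-cAMP-cryptate added; 1hr RT; 665/615 nm read.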

[15] = target: D(2) dopamine receptor (Homo sapiens) (UniProt P14416); test: Dopamine D2 receptor (DRD2) small molecule agonists, cell-based qHTS assay (AID 1963594); further: nearly all actives have a fitted effect of over 35% in size
In short: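 HEK293 cells stably expressing human DRD2, pre-treated with PDE inhibitor Ro20-1724 (0.1 mM final) and compound 10 min at room temperature, then stimulated with NKH477 (200nM […]) for 30 min. cAMP read by HTRF (665/620 nm).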

[16] = target: D(2) dopamine receptor (Homo sapiens) (UniProt P14416); test: Dopamine D2 receptor (DRD2) small molecule antagonists, cell-based qHTS assay (AID 1963595; active means well fitted inhibition curve with a large enough effect in the signal ratio in the repeat runs, with a control signal flat; the % refers to the signal ratio; further: potency means the concentration at half of the fitted maximal effect)
In short: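 Cells were plated and grown for 24 h at 37 °C. Ro20-1724 (0.1 mM final) went in first, then compound for 10 min. NKH477 (200 nM) with quinpirole (12 nM) followed for 30 min at RT, then HTRF detection reagents for 1 h.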

[17] = target: 5-hydroxytryptamine receptor 2A (Homo sapiens) (UniProt P28223); test: 5-hydroxytryptamine receptor 2A (HTR2A) small molecule antagonists, cell-based qHTS assay (AID 1963586); further: nearly all actives have a fitted effect of over 45% in size
In short: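 Antagonist-mode intracellular calcium assay: DOI (4 nM) added after 5 min compound pre-incubation at room temperature to dye-loaded HTR2A-CHO cells. Fluorescence followed for 3 min, sampled every second.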

[18] = target: 5-hydroxytryptamine receptor 2A (Homo sapiens) (UniProt P28223); test: 5-hydroxytryptamine receptor 2A (HTR2A) small molecule agonists, cell-based qHTS assay (AID 1963587); further: nearly all actives have a fitted effect of over 30% in size
In short: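 CHO cells stably expressing human HTR2A, plated 18 h, loaded with calcium dye 1 h at 37 C. Agonist mode: compounds added and intracellular calcium fluorescence recorded kinetically for 2 min at 1 sec intervals.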

[19] = target: Muscarinic acetylcholine receptor M1 (Homo sapiens) (UniProt P11229); test: Cholinergic receptor muscarinic 1 (CHRM1) small molecule antagonists, cell-based qHTS assay (AID 1963588); further: nearly all actives have a fitted effect of over 40% in size
In short: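 CHRM1-CHO calcium-flux assay, antagonist mode. Cells were seeded 18 h, dye-loaded 1 h at 37 C and given compound for 5 min at RT, then acetylcholine was added at 50nM. FDSS fluorescence was read 3 min; 15 concentrations, three runs.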

[20] = target: Muscarinic acetylcholine receptor M1 (Homo sapiens) (UniProt P11229); test: Cholinergic receptor muscarinic 1 (CHRM1) small molecule agonists, cell-based qHTS assay (AID 1963589); further: nearly all actives have a fitted effect of over 35% in size
In short: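 Each compound was tested at 15 concentrations across three independent runs on dye-loaded CHO cells stably expressing human CHRM1, reading intracellular calcium fluorescence kinetically at 1 sec intervals.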

Beta-2 adrenergic receptor (Homo sapiens), sequence (P07550 whole entry, looked up): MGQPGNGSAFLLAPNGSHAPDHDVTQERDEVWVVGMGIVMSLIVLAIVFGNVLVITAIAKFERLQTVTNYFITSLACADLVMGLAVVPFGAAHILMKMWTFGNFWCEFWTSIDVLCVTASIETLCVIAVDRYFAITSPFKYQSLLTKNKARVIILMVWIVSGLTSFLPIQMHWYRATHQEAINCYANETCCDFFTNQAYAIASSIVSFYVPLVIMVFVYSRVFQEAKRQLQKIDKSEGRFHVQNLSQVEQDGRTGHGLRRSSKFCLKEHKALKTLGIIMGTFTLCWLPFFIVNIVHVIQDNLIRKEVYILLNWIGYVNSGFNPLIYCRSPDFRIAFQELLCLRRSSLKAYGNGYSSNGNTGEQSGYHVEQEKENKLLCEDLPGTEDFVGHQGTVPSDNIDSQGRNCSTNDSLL
KiSS-1 receptor (Homo sapiens), sequence (Q969F8 whole entry, looked up): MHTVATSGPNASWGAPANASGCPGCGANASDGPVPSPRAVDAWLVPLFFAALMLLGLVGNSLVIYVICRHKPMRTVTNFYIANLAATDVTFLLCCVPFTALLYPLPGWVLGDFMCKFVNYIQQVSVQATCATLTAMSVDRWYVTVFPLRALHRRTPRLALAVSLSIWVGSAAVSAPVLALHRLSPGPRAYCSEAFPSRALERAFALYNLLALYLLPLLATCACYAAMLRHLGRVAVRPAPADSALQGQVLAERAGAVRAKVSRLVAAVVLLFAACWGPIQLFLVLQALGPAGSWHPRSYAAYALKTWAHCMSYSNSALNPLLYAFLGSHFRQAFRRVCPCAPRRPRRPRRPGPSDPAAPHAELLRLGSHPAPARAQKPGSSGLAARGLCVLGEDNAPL
D(2) dopamine receptor (Homo sapiens), sequence (P14416 whole entry, looked up): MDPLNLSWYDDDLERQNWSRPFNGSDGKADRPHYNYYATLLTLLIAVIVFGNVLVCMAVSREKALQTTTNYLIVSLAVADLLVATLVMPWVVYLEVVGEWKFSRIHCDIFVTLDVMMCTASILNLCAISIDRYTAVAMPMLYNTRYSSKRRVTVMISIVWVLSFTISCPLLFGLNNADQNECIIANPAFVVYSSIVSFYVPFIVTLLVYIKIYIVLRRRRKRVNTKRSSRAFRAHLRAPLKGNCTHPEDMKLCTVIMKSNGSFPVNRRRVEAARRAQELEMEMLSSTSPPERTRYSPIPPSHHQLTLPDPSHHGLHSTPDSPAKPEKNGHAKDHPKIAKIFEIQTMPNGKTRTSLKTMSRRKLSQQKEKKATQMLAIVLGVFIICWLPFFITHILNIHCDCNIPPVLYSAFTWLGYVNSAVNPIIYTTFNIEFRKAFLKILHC
Gonadotropin-releasing hormone receptor (Homo sapiens), sequence (P30968 whole entry, looked up): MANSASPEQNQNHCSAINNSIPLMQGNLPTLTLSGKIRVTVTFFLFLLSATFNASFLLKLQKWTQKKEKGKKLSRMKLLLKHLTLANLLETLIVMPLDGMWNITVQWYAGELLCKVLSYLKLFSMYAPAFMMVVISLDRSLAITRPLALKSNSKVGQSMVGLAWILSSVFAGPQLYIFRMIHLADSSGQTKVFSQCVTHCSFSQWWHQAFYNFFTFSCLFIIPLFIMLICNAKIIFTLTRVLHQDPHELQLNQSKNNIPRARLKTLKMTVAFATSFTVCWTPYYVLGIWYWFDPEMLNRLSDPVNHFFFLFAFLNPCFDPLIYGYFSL
5-hydroxytryptamine receptor 2A (Homo sapiens), sequence (P28223 whole entry, looked up): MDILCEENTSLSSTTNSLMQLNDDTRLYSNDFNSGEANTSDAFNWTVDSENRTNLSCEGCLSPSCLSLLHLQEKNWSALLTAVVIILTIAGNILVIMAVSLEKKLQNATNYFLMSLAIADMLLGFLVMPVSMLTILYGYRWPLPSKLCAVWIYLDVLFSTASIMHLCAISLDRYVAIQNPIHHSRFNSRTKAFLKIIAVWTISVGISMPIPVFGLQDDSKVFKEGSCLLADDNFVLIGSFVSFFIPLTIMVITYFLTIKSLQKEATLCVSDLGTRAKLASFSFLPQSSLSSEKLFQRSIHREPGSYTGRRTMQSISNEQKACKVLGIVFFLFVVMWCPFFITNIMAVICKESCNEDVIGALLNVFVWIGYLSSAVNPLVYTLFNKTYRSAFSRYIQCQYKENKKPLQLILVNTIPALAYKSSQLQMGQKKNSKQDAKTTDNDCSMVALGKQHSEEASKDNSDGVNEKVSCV
Muscarinic acetylcholine receptor M1 (Homo sapiens), sequence (P11229 whole entry, looked up): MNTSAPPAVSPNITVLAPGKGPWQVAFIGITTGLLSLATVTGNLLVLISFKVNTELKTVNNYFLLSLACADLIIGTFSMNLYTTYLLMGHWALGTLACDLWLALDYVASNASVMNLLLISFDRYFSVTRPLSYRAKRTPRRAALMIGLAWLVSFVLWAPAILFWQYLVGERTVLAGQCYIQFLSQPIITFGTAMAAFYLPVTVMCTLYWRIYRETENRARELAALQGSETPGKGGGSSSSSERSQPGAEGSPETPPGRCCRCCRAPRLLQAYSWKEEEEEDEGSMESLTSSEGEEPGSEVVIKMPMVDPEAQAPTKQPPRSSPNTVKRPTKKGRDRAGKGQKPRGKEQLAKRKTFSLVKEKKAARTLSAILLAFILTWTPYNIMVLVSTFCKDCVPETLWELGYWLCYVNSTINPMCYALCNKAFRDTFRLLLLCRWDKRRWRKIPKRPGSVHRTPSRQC

## OC(CCCN1CCCCC1)(c1ccccc1)c1ccccc1
[1]
  Potency: inactive
[2]
  Potency: inactive
[3]
  Potency: inactive
[4]
  outcome: inactive
[5]
  outcome: inactive
[6]
  Potency: inactive
[7]
  Potency: inactive
[8]
  Potency: inactive
[9]
  Potency: inactive
[10]
  Potency: inactive
[11]
  Potency: inactive
[12]
  Potency: inactive
[13]
  Potency: inactive
[14]
  Potency: inactive
[15]
  Potency: inactive
[16]
  Potency: 5.96 µM (active)

## C#C[C@]1(OC(C)=O)CC[C@H]2[C@@H]3CCC4=C[C@@H](OC(C)=O)CC[C@@H]4[C@H]3CC[C@@]21C
[1]
  Potency: inactive
[2]
  Potency: inactive
[3]
  Potency: inactive
[4]
  outcome: inactive
[5]
  outcome: inactive
[6]
  Potency: inactive
[7]
  Potency: inactive
[8]
  Potency: inactive
[9]
  Potency: inactive
[10]
  Potency: inactive
[11]
  Potency: inactive
[12]
  Potency: inactive
[14]
  Potency: inactive
[15]
  Potency: inactive
[16]
  Potency: inactive

## C[C@@H]1C[C@H]2[C@@H]3CCC4=CC(=O)C=C[C@]4(C)[C@@]3(F)[C@@H](O)C[C@]2(C)[C@H]1C(=O)CO
[1]
  Potency: inactive
[2]
  Potency: inactive
[3]
  Potency: inactive
[4]
  outcome: inactive
[5]
  outcome: inactive
[6]
  Potency: inactive
[7]
  Potency: inactive
[8]
  Potency: inactive
[9]
  Potency: inactive
[10]
  Potency: inactive
[11]
  Potency: inactive
[13]
  Potency: inactive
[14]
  Potency: inactive
[16]
  Potency: inactive

## O=S1(=O)CC(Cl)(Cl)C(Cl)(Cl)C1
[1]
  Potency: 6.11 µM (active)
[2]
  Potency: 2.43 µM (active)
[3]
  Potency: inactive
[4]
  outcome: inactive
[5]
  outcome: inactive
[6]
  Potency: inactive
[7]
  Potency: inactive
[8]
  Potency: 5.76 µM (active)
[9]
  Potency: 18.2 µM (active)
[10]
  Potency: 16.2 µM (active)
[17]
  Potency: inactive
[18]
  Potency: inactive
[19]
  Potency: inactive
[20]
  Potency: inactive
